Results taken from PubChem BioAssay AID602396 (The Scripps Research Institute Molecular Screening Center, 2012).
The whole screen tested about 360,000 compounds, of which about 460 (0.13%) were called active.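 How the source made its calls: active means inhibition above the mean inhibition of all tested compounds plus 3 SD (cut at about 73% in these data); inactive means the rest.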 Many of the other results were omitted from the sample, so actives are more common in it than they were.

Each molecule was assayed against Nuclear receptor subfamily 5 group A member 2 (Homo sapiens) (UniProt O00482) (assay: reduction of NR5A2-driven StAR reporter activity – cell-based, luminescence, HEK293T, StAR-luciferase reporter, primary screen (AID 602396;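 further: 0% = DMSO wells and 100% = reporter-only cells lacking LRH-1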)). Settings: LRH-1 transfected, 24 h, at 3.6 µM, hits give high values.
Nuclear receptor subfamily 5 group A member 2 (Homo sapiens), sequence (O00482 whole entry, looked up): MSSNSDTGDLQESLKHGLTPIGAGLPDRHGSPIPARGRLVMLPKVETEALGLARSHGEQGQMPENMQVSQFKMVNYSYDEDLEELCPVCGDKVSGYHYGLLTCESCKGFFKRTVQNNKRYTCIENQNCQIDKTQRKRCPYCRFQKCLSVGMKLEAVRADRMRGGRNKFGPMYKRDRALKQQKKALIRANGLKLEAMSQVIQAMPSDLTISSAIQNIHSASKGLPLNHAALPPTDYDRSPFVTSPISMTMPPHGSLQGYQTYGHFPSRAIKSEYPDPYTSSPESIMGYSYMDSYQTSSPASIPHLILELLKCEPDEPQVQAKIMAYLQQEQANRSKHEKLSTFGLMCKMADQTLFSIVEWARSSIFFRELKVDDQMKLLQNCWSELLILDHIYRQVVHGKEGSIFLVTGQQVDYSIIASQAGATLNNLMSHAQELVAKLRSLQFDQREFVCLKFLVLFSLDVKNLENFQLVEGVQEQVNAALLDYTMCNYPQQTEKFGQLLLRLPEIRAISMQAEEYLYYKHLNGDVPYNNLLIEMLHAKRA

Compound | inhibition
C/C=C(/C)C(=O)O[C@@H]1c2cc3c(c4c2[C@@]2(CO4)C(=O)C(OC)=C(OC)C=C2C[C@@H](C)[C@H]1C)OCO3 | 8.2% (inactive)
CC(C)N(C)C(=O)CCc1nnc(CCc2c[nH]c3ccccc23)o1 | 18.1% (inactive)
CC12CN(NC(=O)c3ccc(Cl)cc3)C3(C#N)CC1CCC23C (stereo unspecified) | 8.96% (inactive)
COc1ccccc1-n1nnnc1S(=O)(=O)Cc1ccc(Cl)cc1 | 47.7% (inactive)
COc1ccc(N(C(=O)c2ccc(C)cc2)S(=O)(=O)c2cccs2)cc1 | 2.34% (inactive)
COc1ccc(NC(=O)/C(Cl)=C(/Cl)S(=O)Cc2ccc(C)cc2)cn1 (stereo unspecified) | 87.2% (active)
CC1CC(C)(C)CC2(C1)NC(=O)N(CC(=O)Nc1nccs1)C2=O (stereo unspecified) | -13.1% (inactive)
CC(C)c1ccc(NC(=O)C2CCCN(S(=O)(=O)c3cccnc3)C2)cc1 (stereo unspecified) | -1.1% (inactive)
C=CCSC(CC)(CC)C(N)=O | 16.1% (inactive)
Cc1cc(NC(=O)COC(=O)/C=C/c2ccc(C)o2)no1 | -7.21% (inactive)
CCCCCCCCn1c2c(c(=N)c3c1CCC3)CCCC2 | 89.8% (active)
Cc1ccsc1C(=O)OCC(=O)c1cc(C)n(CC2CCCO2)c1C (stereo unspecified) | 80.7% (active)
C[C@@H]1CN([C@@H](C)CO)C(=O)CCCn2cc(nn2)CO[C@H]1CN(C)S(=O)(=O)c1ccc(-n2cccn2)cc1 | 1.12% (inactive)
COc1ccc(NC(=O)c2cccc3c2C(=O)N(CC2CCCO2)C3)cc1OC (stereo unspecified) | -15.8% (inactive)
COCCn1c(C)cc(C(=O)COC(=O)CNC(=O)c2ccco2)c1C | 5.6% (inactive)
CCOC(=O)C(C)Oc1cccc2c(=O)n(CC(=O)NCCc3ccc(OC)c(OC)c3)ccc12 (stereo unspecified) | 3.91% (inactive)
CCN(CC)CCCNC(=O)c1c(O)c2cc(F)cc3c2n(c1=O)C(C)CC3 (stereo unspecified) | -10.8% (inactive)
O=C(Nc1c2c(nn1-c1cccc(Cl)c1)CS(=O)(=O)C2)c1cccs1 | 17.8% (inactive)
CC(C)Nc1nc(NCCOc2ccccc2Cl)c2sccc2n1 | 18.8% (inactive)
COc1ccc(S(=O)(=O)N2CCOC23CCN(S(=O)(=O)c2ccc([N+](=O)[O-])cc2)CC3)cc1 | 4.75% (inactive)
CCn1ccnc1CN1CCCC(C(=O)c2ccc3c4c(cccc24)CC3)C1 (stereo unspecified) | 4.32% (inactive)
CN(CCc1ccccn1)C(=O)c1ccc(OC2CCN(Cc3ccccn3)CC2)cc1 | -11.4% (inactive)
O=C(NC(Nc1nc2ccc([N+](=O)[O-])cc2s1)(C(F)(F)F)C(F)(F)F)c1ccccc1 | 97.9% (active)

Compound | inhibition
NS(=O)(=O)c1ccc(NC(=O)/C=C/c2ccccc2Cl)cc1 | -11.9% (inactive)
Cc1ccc(-c2ccnc3nc(Sc4ncc(C(F)(F)F)cc4Cl)nn23)cc1 | -3.99% (inactive)
Cc1cc(N2CCCC2=O)cc(C)c1S(N)(=O)=O | 7.43% (inactive)
O=[N+]([O-])c1ccc2c(c1)C(O)n1nc(-c3ccccc3)nc1S2 (stereo unspecified) | -9.43% (inactive)
O=S(=O)(c1ccc(F)cc1)N1CCN(Cc2ccccc2C(F)(F)F)CC1 | 10.2% (inactive)
COc1ccc2c(c1)c(=Cc1ccc(N(C)C)cc1)c1cc(-c3ccccc3)[n+](C)n12 | 91.5% (active)
CC(=O)Nc1ccc(NC(=O)CSc2nnnn2-c2ccccc2F)cc1 | 3.27% (inactive)
N#Cc1ccc(CN2CCN(CC(=O)Nc3ccccc3C(=O)NC3CC3)CC2)cc1 | 9.21% (inactive)
C=CCc1cc(S(=O)(=O)c2ccc(O)c(CC=C)c2)ccc1O | 11.4% (inactive)
CCCCN(C=O)c1c(CC)nc2c(OCCC3CCCCC3)cccn12 | -7.2% (inactive)
COc1ccccc1-c1oc2ccccc2c1C#CCCCCO | -10.4% (inactive)
COc1ccc(OC)c(CCNC(=O)c2nn(C)c3c2CS(=O)(=O)c2ccccc2-3)c1 | 7.08% (inactive)
CCCOc1ccc(CN(CCO)CCO)cc1C(=O)OC | 23.4% (inactive)
CCc1ccc2[nH]c(=O)c(Cc3ccccc3)c(O)c2c1 | 10.4% (inactive)
C/C=C/C(=O)Nc1ccc(N2CCN(c3ccc(C(F)(F)F)cn3)CC2)nc1 | -9.09% (inactive)
COc1ccc(N2C(=O)C(O)C2c2ccc(C)cc2)cc1 (stereo unspecified) | -10% (inactive)
OCCCNc1nccc(-c2cc(Nc3cccc(Cl)c3)ncn2)n1 | 96.8% (active)
CC1(C)C(=O)C2(CCCCC2)C(=O)OC1c1cccs1 (stereo unspecified) | 5.23% (inactive)
Cc1cc(C(=O)NNC(=O)CCC2CCCCC2)c(C)o1 | 2.29% (inactive)
CCOc1ccc(N2CC(C(=O)N/N=C/c3sccc3C)CC2=O)cc1 (stereo unspecified) | 3.97% (inactive)
O=C1CN(C(=O)COC(=O)c2cnc(Cl)c(Cl)c2)c2ccccc2N1 | 0.85% (inactive)
COc1ccc(C2CC(=O)Oc3ccc(C(C)(C)C)cc32)cc1 (stereo unspecified) | 21.2% (inactive)
Cc1cn([C@H]2C[C@H](O)[C@@H](CNC(=O)[C@H](N)Cc3cccnc3)O2)c(=O)[nH]c1=O | 2.03% (inactive)

Compound | inhibition
CCOc1cc(C(=O)Nc2c(C)ccc3nsnc23)cc(OCC)c1OCC | 5.78% (inactive)
Cc1ccc(CNC(=O)C2CCCN(S(C)(=O)=O)C2)cc1 (stereo unspecified) | 14.4% (inactive)
O=C(NCc1ccncc1)C1CCCN(S(=O)(=O)c2ccc(Br)cc2)C1 (stereo unspecified) | 2.98% (inactive)
COc1ccc(Cn2c(-c3ccc(Cl)cc3)c[n+]3ccccc23)cc1 | -37.2% (inactive)
CCCCn1c(=S)[nH]c2ncccc2c1=O | 0.69% (inactive)
Cc1cc(NC(=O)CS(=O)(=O)c2cn(C)c3ccccc23)no1 | -3.59% (inactive)
Cc1ccc(CNC(=O)C2CCCN2S(=O)(=O)c2ccc3c(c2)C(C)(C)C(=O)N3C)cc1 (stereo unspecified) | 4.35% (inactive)
O=C(COC(=O)Cc1ccc(Br)cc1)Nc1c(F)c(F)c(F)c(F)c1F | 1.54% (inactive)
Cc1nc(COc2cc3oc(=O)cc(C)c3cc2Cl)cs1 | -10.4% (inactive)
Cc1ccc(S(=O)(=O)N2CC[C@H]3[C@@H](C2)C(=O)C[C@@H](c2ccccc2)N3S(=O)(=O)c2ccc(C)cc2)cc1 | -11.8% (inactive)
Cc1cccc(N2CCN(C(=O)c3cc4c(=O)[nH]c5ccccc5c4n3C)CC2)c1C | 11.6% (inactive)
CC(=O)Nc1ccc(SC[C@H](Cc2ccccc2)N2CC[C@@H](C)CCC2=O)cc1 | -2.81% (inactive)
CC(=O)Nc1sc2c(c1C(c1cccc(F)c1)N1CCN(CCO)CC1)CCCC2 (stereo unspecified) | 5.02% (inactive)
[2H]C(CCOS(N)(=O)=O)c1ccccc1 (stereo unspecified) | 3.1% (inactive)
O=C(O)c1ccccc1C(=O)NC1=NN(c2ccccc2)CC1 | -6.24% (inactive)
Cc1ccc(-n2c(=O)cc(N3CCN(Cc4ccccc4)CC3)[nH]c2=O)cc1 | 8.9% (inactive)
CC(=O)N1CCSc2ccc(S(=O)(=O)N3CCC(C)CC3)cc21 | 2.83% (inactive)
O=C(c1cc2ccccc2o1)N1CCN(S(=O)(=O)c2ccc(Cl)s2)CC1 | -4.99% (inactive)
CC[C@H]1CN2CCc3cc(OC)c(OC)cc3[C@@H]2C[C@@H]1C[C@H]1NCCc2cc(OC)c(OC)cc21 | 103% (active)
O=C(O)CCC(=O)N(Cc1ccco1)c1nc(-c2ccccc2)cs1 | -15.1% (inactive)
O=C(Nc1nnc(CCN2CCCCC2)s1)c1cccc(Cl)c1 | 0.75% (inactive)
Cc1ccc(-c2noc(C3CCCN(C(=O)c4cccc(Cl)c4)C3)n2)o1 (stereo unspecified) | -49.4% (inactive)
O=C(NC1CCC(O)CC1)c1ccccc1OCc1ccc(F)cc1 (stereo unspecified) | 21.9% (inactive)

Compound | inhibition
N=c1ccn(CC(=O)NC(N)=O)c2ccccc12 | 19.2% (inactive)
Cc1nn(-c2ccccc2)c2c1C(=O)NC(=O)C(C)(C)C2 | 10.2% (inactive)
CC(C)(C)Nc1nc(-c2ccccn2)nc2ccccc12 | 85% (active)
CCc1cc(=O)oc2cc(C)cc(OC(C)C(=O)O)c12 (stereo unspecified) | 6.8% (inactive)
COC1=CC(=O)OC(C)(c2ccccc2)C1 (stereo unspecified) | -28% (inactive)
COc1cc(S(=O)(=O)N2CCN(C(=O)C3CC3)CC2)ccc1NC(C)=O | 9.23% (inactive)
CCC(C)(C)NC(=O)C(c1cccn1C)N(Cc1ccc(C)cc1)C(=O)Cn1nnc2ccccc21 (stereo unspecified) | 22.9% (inactive)
O=C(CSc1ccccn1)Nc1nc2c(ccc3ccccc32)s1 | -23.7% (inactive)
Cc1cc(C)cc(NS(=O)(=O)c2ccc(Oc3ncc(C(F)(F)F)cc3Cl)cc2)c1 | 3.47% (inactive)
CC1(C)CC(=O)C=C(c2ccc3ncccc3c2)C1 | 47.8% (inactive)
CN(C)S(=O)(=O)c1ccc(Oc2ccc(S(=O)(=O)N(C)C)cc2)cc1 | 26% (inactive)
CCC1=NN(C(=O)Cc2ccc([N+](=O)[O-])cc2)C(O)(c2ccc(Br)cc2)C1 (stereo unspecified) | -7.24% (inactive)
OCC(O)CN(c1ccccc1)c1ccccc1 (stereo unspecified) | 9.64% (inactive)
CC[C@@H]1CC2=C(C(=O)OC(C)(C)O2)[C@@H](CC)O1 | 13.2% (inactive)
O=C(CN(Cc1ccccc1)C(=O)c1ccc2c(c1)OCCO2)NCc1ccc2c(c1)OCO2 | 4.07% (inactive)
Nc1ccc(OCC(O)C[n+]2ccc(CCS(=O)(=O)[O-])cc2)cc1 (stereo unspecified) | -10.5% (inactive)
COc1ccc(C2(C)ON(c3ccccc3C(F)(F)F)C2=O)cc1 (stereo unspecified) | -1.81% (inactive)
CCNC(=O)NNC(=O)C1CC(c2cccs2)=NO1 (stereo unspecified) | 19.8% (inactive)
COC1(C2=NCCN2)COc2ccccc2O1 (stereo unspecified) | 15.1% (inactive)
CC1(C)CC(N2CCN(C(c3ccccc3)c3ccccc3)CC2)=CC(=[N+]2CCCCC2)C1 | 91.7% (active)
Cc1cccc(C(=O)C(O)(c2ccccc2)C2CCCCC2=O)c1 (stereo unspecified) | -15.3% (inactive)
COC(=O)c1cccc(C(=O)N2CCC(CCC(=O)NCc3ccc(F)cc3)CC2)c1 | 11.6% (inactive)
